Shown are actives, neighbours in structure and some others; about 0.51% of the full set was active somewhere.
Tat export inh: E. coli Tat export inhibitors, primary screen, MC4100, TorA-mCherry reporter, fluorescence, single point; inhibition, % at 10 µM; 340,000 tested, 0.036% active;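 active = mean replicate inhibition at least 50% and at least half of replicates individually reaching 50%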;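 note: exported cargo escapes ClpAP degradation while cytoplasmic cargo is degraded and loses fluorescence; 0% = median of neutral control wells and 100% = median of NaSCN control wells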
E coli growth-1: E. coli V3065 growth inhibition, primary screen, counter-screen for AddAB inhibitor project, absorbance, OD600; 18 h; inhibition, % at 11.9 µM; 330,000 tested, 0.27% active;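 active = inhibition above the campaign's mean inhibition across all tested compounds plus 3 SD, cut at about 9.9% in these data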;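 note: uninfected addAB+ strain grown without phage in ampicillin broth; 0% = DMSO wells and 100% = ciprofloxacin 0.95 µg/ml wells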
E coli growth-2: E. coli growth inhibition, primary screen, OD600 | OD600 absorbance (test concentration not listed) | Escherichia coli growth, 23 h; active compounds read low | AID 1053175, 2014 | 330,000 tested, 0.21% active;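 active = OD600 absorbance below the run mean of sample wells minus 3.6 SD, in any replicate, cut at about 0.56 in these data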
phage Ecoli inh: growth loss of phage-infected E. coli, primary screen, RecBCD inhibitor project, absorbance, with phage, HTS | inhibition, % at 11.9 µM | 360,000 tested, 0.26% active | AID 651602, 2012; in the data active = inhibition above about 11%
AddAB inh: growth inhibition of E. coli expressing H. pylori AddAB, primary screen, AddAB inhibitor project, absorbance; inhibition, % at 11.9 µM; 330,000 tested, 0.29% active; AID 435030, 2010; in the data active = inhibition above about 12%;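 note: 0% = vehicle wells of infected cells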
pCIP destab: p/CIP-EGFP fusion destabilizers, primary screen, fluorescence, F442A cells; 290,000 tested, 0.01% active; Q05BA5; decrease of EGFP signal, % at 10 µM; 16 h;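 active = EGFP signal decrease of at least 30% at 10 µM or well 3 SD below plate mean, unless failing retest; inactive = the rest, including hits failing retest or dose response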
Target sequence (Q05BA5 1-1403): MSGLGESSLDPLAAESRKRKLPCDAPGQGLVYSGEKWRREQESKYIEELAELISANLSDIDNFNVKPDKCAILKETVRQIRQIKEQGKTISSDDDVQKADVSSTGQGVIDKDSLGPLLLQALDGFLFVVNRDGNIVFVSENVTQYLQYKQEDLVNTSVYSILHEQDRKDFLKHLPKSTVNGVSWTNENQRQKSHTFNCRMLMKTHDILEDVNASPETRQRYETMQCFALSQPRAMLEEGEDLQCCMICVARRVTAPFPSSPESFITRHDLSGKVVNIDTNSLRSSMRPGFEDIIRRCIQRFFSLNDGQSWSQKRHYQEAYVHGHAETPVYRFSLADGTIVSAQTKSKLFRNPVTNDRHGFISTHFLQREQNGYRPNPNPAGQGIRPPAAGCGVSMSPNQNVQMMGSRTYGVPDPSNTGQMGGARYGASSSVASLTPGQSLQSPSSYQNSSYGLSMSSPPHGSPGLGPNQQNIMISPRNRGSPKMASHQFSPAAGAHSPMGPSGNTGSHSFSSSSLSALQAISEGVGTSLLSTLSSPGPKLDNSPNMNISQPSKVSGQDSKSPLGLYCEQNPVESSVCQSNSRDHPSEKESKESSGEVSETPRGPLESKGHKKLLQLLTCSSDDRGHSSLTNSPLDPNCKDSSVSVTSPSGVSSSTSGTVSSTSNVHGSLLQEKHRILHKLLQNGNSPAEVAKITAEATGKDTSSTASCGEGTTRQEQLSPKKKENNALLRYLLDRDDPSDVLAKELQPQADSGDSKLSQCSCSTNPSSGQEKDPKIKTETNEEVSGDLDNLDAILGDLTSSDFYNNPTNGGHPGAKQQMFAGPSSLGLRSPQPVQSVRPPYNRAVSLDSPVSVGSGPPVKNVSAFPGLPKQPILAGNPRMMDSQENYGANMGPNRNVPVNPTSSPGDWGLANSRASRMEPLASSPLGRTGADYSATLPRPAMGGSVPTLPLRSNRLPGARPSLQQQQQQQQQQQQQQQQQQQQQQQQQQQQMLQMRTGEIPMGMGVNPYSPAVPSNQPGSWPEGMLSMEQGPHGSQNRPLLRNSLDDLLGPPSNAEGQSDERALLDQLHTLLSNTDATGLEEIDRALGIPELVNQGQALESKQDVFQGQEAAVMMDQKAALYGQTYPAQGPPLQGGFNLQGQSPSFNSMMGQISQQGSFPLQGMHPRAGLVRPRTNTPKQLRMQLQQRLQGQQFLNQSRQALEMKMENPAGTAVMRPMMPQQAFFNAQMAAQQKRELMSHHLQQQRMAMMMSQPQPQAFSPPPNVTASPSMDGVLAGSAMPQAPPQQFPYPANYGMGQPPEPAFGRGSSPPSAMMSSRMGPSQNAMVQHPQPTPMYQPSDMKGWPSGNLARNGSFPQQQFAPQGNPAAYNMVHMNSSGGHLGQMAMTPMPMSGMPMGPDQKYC
AddAB conf: growth loss of phage-infected E. coli expressing H. pylori AddAB, confirmation, AddAB inhibitor project, absorbance, E. coli V3065, T4 phage, triplicate. shares compounds with AddAB inh. OD; T4 phage with gene 2 nonsense mutations. inhibition, % at 11.9 µM. 880 tested, 64% active;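 active = mean inhibition above a set limit taken from the earlier primary screen, cut at about 13% in these data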;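 note: higher means less bacterial growth since AddAB block lets phage replicate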
RecBCD counter: growth loss of RecBCD+ E. coli with mutant T4 phage, counter-screen for AddAB inhibitor project, absorbance, V66 E. coli. shares compounds with AddAB inh. OD growth. inhibition, % at 11.9 µM. 880 tested, 73% active;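 active = mean inhibition above the mean of solvent-only control wells plus 3 SD, cut at about 4% in these data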;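 note: optical density read after an 18 h incubation at 37 °C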
bact viab count: bacterial viability inhibition counter-screen, confirmation, counter-screen for AddAB inhibitor project, absorbance | AID 488956, 2010 | 880 tested, 35% active | shares compounds with AddAB inh | absorbance (AddAB counterscreen) | inhibition, % at 11.9 µM; in the data active = inhibition above about 25%
* = called active by the depositor; · = not tested or not shown.

SMILES	Tat export inh	E coli growth-1	E coli growth-2	phage Ecoli inh	AddAB inh	pCIP destab	AddAB conf	RecBCD counter	bact viab count
COc1ccccc1NC(=O)c1ccc([N+](=O)[O-])o1	·	23.9*	0.494*	9.3	30.3*	·	98.0*	13.5*	43.2*
O=C(Nc1ccccc1N1CCCC1)c1ccc([N+](=O)[O-])o1	-9.1	7.5	0.667	1.7	14.0*	7.3	23.3*	2.5	6.5
O=C(COC(=O)c1cc2ccccc2cc1O)NC1CCCCC1	-8.4	-0.3	0.71	6.4	-0.5	·	·	·	·
CC(=O)Nc1cc2c(cc1Cl)Cc1cc(Cl)ccc1-2	-4.0	·	0.666	2.6	·	·	·	·	·
O=C(NC(=S)NNC(=O)c1ccccc1O)c1ccco1	-1.4	2.5	0.373*	5.7	14.2*	13.4	16.6*	17.3*	37.2*
O=C(NC(CO)Cc1ccc([N+](=O)[O-])cc1)C(Cl)Cl (stereo unspecified)	11.7	82.9*	0.0615*	·	81.3*	-10.7	87.8*	87.7*	88.0*
O=C(O)c1ccc(NC(=S)NCc2ccccc2)cc1	-7.9	0.3	0.67	1.2	2.8	-9.8	·	·	·
O=C1C=C(O)c2c(O)cc(O)c(O)c2C1=O	22.4	8.7	0.771	10.5	13.4*	·	14.2*	9.8*	14.4
CCOC(=O)c1cn(CC)c2cc(N3CCCCC3)c(F)cc2c1=O	7.4	1.6	0.656	1.1	4.0	·	·	·	·
CCc1nnc(NS(=O)(=O)c2ccc(N3C(=O)c4ccccc4C3=O)cc2)s1	-19.5	3.0	0.655	2.5	5.5	17.3	·	·	·
NC(=S)N/N=C/c1ccc(C(F)(F)F)cc1	-3.5	2.5	·	3.7	0.3	4.4	·	·	·
CCCCCCCCn1ccc(=N)cc1	-5.7	10.1*	0.611	2.5	13.1*	-23.0	-2.9	-0.1	-1.8
CCOc1ccc2[nH]c3c(NCCN(C)C)ncnc3c2c1	7.8	-0.7	0.675	0.7	-0.1	-5.0	·	·	·
C=CCc1cccc(C=NNC(=O)CCC(=O)Nc2ccc(C)cc2)c1O	·	·	0.75	·	·	·	·	·	·
C=CCN(c1ccccc1)S(=O)(=O)c1cccc(C(=O)NNC(=O)c2ccccc2O)c1	-3.8	-0.4	0.701	4.6	12.2*	·	4.7	3.7	4.4
CCCS(=O)(=O)c1c(S(=O)(=O)CCC)c2c(C)cccn2c1C(=O)N/N=C/c1cc(O)cc(O)c1	-6.0	8.2	·	9.6	13.9*	-3.1	3.5	6.0*	0.5
CCOc1ccc(OCC(=O)Nc2ccccc2C(F)(F)F)cc1	2.3	0.0	0.715	4.1	-1.2	-11.0	·	·	·
CSc1ccc(NC(=O)C2(C)CCN2C(=O)c2sccc2C)cc1 (stereo unspecified)	·	·	·	1.1	·	·	·	·	·
CCOCCCNC(=O)Cn1cc2c(n1)CCCC2	1.8	3.8	0.711	0.6	14.4*	-0.9	-2.2	1.0	-1.7
CCOc1cc(N)c(Cl)cc1C(=O)NCC1CN(Cc2ccc(F)cc2)CCO1 (stereo unspecified)	2.8	92.5*	0.0635*	5.0	98.6*	·	101.0*	11.6*	97.9*
CCOc1ccccc1NC(=O)CN(c1ccc(OC)cc1)S(=O)(=O)c1c(C)[nH]c(=O)[nH]c1=O	3.7	2.7	·	1.4	2.5	-4.1	·	·	·
Fc1ccc(-c2nc(-c3cccs3)[nH]c2-c2ccc(F)cc2)cc1	-5.9	-0.5	0.652	3.3	3.5	-2.6	·	·	·
O=C(CNc1cccc2ccccc12)N/N=C/c1ccc([N+](=O)[O-])o1	-20.7	2.5	·	3.1	13.7*	-14.2	35.5*	2.9	6.3
O=C(O[C@@H]1OC2COC(=O)c3cc(O)c(O)c(O)c3-c3c(cc(O)c(O)c3O)C(=O)O[C@@H]([C@H]1O)[C@@H]2O)c1cc(O)c(O)c(O)c1	-1.3	23.1*	·	·	21.9*	1.0	19.8*	14.3*	10.1
